Each structure is given as a SMILES string. The campaign covered roughly 310,000 compounds. About 14,000 (4.5%) showed an effect of 50% or more. Effects have a minus sign here. What follows is part of a selection rich in strong results, with near analogues and random picks from the rest.
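Also: peak tail current of the secondary pulse compared with the same well before compound.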

The target in this test is human ether-à-go-go-related gene (hERG) potassium channel (human, UniProt Q12809). The experiment in a line: primary screen, population patch clamp on CHO cells stably expressing hERG; higher = less effect of the substance.
human ether-à-go-go-related gene (hERG) potassium channel, sequence (Q12809 whole entry, looked up): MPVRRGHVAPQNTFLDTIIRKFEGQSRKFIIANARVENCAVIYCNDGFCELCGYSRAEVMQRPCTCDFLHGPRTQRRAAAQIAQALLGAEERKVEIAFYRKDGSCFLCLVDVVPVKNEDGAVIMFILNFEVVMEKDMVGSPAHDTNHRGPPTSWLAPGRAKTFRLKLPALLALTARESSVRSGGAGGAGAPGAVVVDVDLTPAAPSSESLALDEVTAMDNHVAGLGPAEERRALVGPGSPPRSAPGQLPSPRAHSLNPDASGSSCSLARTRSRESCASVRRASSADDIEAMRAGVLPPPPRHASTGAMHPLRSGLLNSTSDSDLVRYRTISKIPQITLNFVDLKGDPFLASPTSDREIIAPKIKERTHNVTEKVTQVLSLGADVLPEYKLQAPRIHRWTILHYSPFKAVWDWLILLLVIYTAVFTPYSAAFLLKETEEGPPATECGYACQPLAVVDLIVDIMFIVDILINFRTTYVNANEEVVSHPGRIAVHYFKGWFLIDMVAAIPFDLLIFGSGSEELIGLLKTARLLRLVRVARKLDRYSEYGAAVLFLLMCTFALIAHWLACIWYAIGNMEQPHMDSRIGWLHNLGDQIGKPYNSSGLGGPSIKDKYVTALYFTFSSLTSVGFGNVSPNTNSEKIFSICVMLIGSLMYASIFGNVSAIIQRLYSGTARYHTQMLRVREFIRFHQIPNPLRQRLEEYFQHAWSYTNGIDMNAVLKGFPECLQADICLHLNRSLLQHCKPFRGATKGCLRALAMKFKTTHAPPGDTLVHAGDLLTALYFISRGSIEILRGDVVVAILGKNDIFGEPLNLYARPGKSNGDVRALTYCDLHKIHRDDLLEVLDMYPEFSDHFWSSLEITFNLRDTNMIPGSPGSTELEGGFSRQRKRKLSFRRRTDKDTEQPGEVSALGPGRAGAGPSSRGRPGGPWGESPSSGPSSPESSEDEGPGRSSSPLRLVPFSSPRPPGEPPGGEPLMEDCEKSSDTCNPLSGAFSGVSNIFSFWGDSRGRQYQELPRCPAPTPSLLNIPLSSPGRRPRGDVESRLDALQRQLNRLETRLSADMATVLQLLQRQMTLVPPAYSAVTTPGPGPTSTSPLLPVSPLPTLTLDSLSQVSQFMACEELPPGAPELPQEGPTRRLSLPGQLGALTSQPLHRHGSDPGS
As to `CN1CCC(=O)N(CCSc2ccc(Br)cc2)CC1`, the “hERG current change (%, negative = inhibition) at 10uM” value was -25.5%.
Consider `CCOc1ccc(-c2nc(CSCC(=O)NCCN3CCOCC3)c(C)o2)cc1`, for which the “hERG current change (%, negative = inhibition) at 10uM” value was found to be 11.3%.
For `Cc1ccc(S(=O)(=O)NCCSc2nnnn2C)cc1` the value was -2.53%.
The value for `Cc1ccccc1CN(c1ccc(C(=O)Nc2cccnc2)cc1)S(C)(=O)=O` was -9.59%; that for `O=C(NC1CCN(Cc2ccccc2)CC1)c1ccc(CS(=O)c2ccc(F)cc2)o1` (stereo not shown) was -22.4%.
The value for `CC(=O)N1N=C(c2ccc(Cl)cc2)CC1c1ccc([N+](=O)[O-])cc1` (stereo not shown) was 11.8%; that for `CCC(CC)C(=O)Nc1ccc(-c2cn3cccnc3n2)cc1` was 4.74%.
Turning to `CN1CCN(c2ccc([N+](=O)[O-])c(NCc3ccco3)c2)CC1`, the “hERG current change (%, negative = inhibition) at 10uM” value is on record as -51.9%.
Take `Clc1ccc(-c2cn3nc4c(nc3n2)CCCC4)cc1`: the “hERG current change (%, negative = inhibition) at 10uM” value is listed as -15.3%.
Take `Fc1cc(Br)ccc1NC(=S)Nc1cccnc1`: the “hERG current change (%, negative = inhibition) at 10uM” value is reported as 0.43%.
In the case of `COCCn1c(SCC(=O)Nc2ccc(F)cc2F)nc2c([nH]c3ccccc32)c1=O`, the “hERG current change (%, negative = inhibition) at 10uM” value was determined as 8.08%.
The value for `CC1CCC2(CC1)NC(=O)N(CC(=O)Nc1ccc3[nH]c(=O)[nH]c3c1)C2=O` (stereo not shown) was 0.0265%.
The value for `CN(C)c1cccc2cccc(N(C)C)c12` was -3.13%.
For `Cc1ccc2cccc(S(=O)(=O)N3CCN(c4cccc(Cl)c4)CC3)c2n1` the value was -2.91%; for `Cc1ccccc1OCCNc1cc(N2CC(C)NC(C)C2)ccc1[N+](=O)[O-]` (stereo not shown), -12.3%; for `CC(C)Cc1ccc(CN2CCCC(NC(=O)CCn3cnnn3)C2)cc1` (stereo not shown), -46.2%.
On to `CSc1ccccc1OCc1cc(C(=O)N2CCC(Oc3cccnc3)CC2)no1`, for which the “hERG current change (%, negative = inhibition) at 10uM” value turned out to be -37.4%.
In the case of `CC(C)c1ccc(OCC(O)CN2CCN(c3ccccc3)CC2)cc1.Cl` (stereo not shown), the “hERG current change (%, negative = inhibition) at 10uM” value is on record as -47.3%.
For `O=C(O)CSc1nnc(Cc2ccccc2)n1-c1ccccc1` the value was 5.74%; for `Cc1sc2ncnc(N3CCC(C(=O)N(C)CC(=O)Nc4ccccc4Br)CC3)c2c1C`, -65.8%; for `COc1ccccc1CCN1CCCC(CN(C)C(=O)c2ccc3nc[nH]c3c2)C1` (stereo not shown), 12.1%.
The value for `Nc1ccc(C(=O)N2CCCC2)cc1CS(=O)(=O)c1ccc(Cl)cc1` was -4.18%; that for `CCN(CC)S(=O)(=O)c1ccc(C(=O)NCCc2ccccn2)cc1` was 10.8%.
On to `CC(=O)Nc1ccc(NC(=O)CC2SC(=O)N(CC(=O)c3ccccc3)C2=O)cc1` (stereo not shown), for which the “hERG current change (%, negative = inhibition) at 10uM” value is 7.25%.
The value for `CC(=O)c1ccc([N+](=O)[O-])cc1` was 15.7%.
For `CCCc1cc(C(=O)Nc2ccccc2C(=O)OC)no1` the value was 7.76%.
In the case of `COC(=O)C[C@H]1c2cc(F)cc(F)c2S(=O)(=O)N1C1CCN(Cc2ccccc2)CC1`, the “hERG current change (%, negative = inhibition) at 10uM” value is on record as -32%.
For `CCN(CC(=O)NCc1ccc(Cl)cc1)C(=O)CCc1ccccc1O` the value was -54.1%; for `CN(CC(O)COc1c(F)cc(Br)cc1F)C1CCCCC1.Cl` (stereo not shown), -65.9%.
Regarding `Cc1cccn2c(=O)c(/C=C(\C#N)C(=O)NCc3ccco3)c(N3CCCCCC3)nc12`, the “hERG current change (%, negative = inhibition) at 10uM” value is on record as -36.5%.
Consider `Cl.O=C(CCN1C(=O)c2ccccc2S1(=O)=O)N1CCN(c2ccccc2)CC1`, for which the “hERG current change (%, negative = inhibition) at 10uM” value is recorded as 2.96%.
Turning to `COc1ccc(Cl)cc1C(=O)NNC(=O)CSc1nnnn1C`, the “hERG current change (%, negative = inhibition) at 10uM” value was 9.95%.
For `Cc1ccc(N2CCN(C(=O)c3cccc([N+](=O)[O-])c3)CC2)cc1Cl` the value was -19.1%; for `CCCCCCn1c(N(CC)CC)nc2c1c(=O)[nH]c(=O)n2C`, -63.6%; for `CCC(NC(=O)NCCCn1ccnc1)(C(F)(F)F)C(F)(F)F`, 8.18%.
The value for `C=C(C)C1Cc2nc(N)nc(C)c2C1` (stereo not shown) was 10.8%; that for `CCCCn1c2ccc(C)cc2c2nnc(SCCN3CCCCC3)nc21` was -74.3%.
With `O=C(CCN1C(=O)C2C3C=CC(C3)C2C1=O)N1CCN(c2ccc([N+](=O)[O-])cc2)CC1` (stereo not shown), the “hERG current change (%, negative = inhibition) at 10uM” value is recorded as -81.2%.
For `CC(C)C(=O)Nc1ccccc1N1CCN(C(=O)c2ccccc2)CC1` the value was -14.2%; for `CCOC(=O)C1(CCCc2ccccc2)CCN(C(=O)c2cnc(C)cn2)CC1`, -39.8%; for `N#Cc1cccc(S(=O)(=O)Nc2c(NC3CCCCC3)c3ccccc3oc2=O)c1`, -53.9%.
The value for `Cc1cc(OCC(=O)N2CCN(c3ccc(F)cc3)CC2)c2c(C)cc(=O)oc2c1` was 10.7%; that for `O=C(c1ccco1)N1CCN(CC(=O)N2CCCc3c2c(=O)oc2ccc(O)cc32)CC1` was -5.14%.

(Values after paper PMC4336329 (PLoS ONE, 2015).)
